Records with an inconclusive call do not appear. The source made the active and inactive calls. Unless noted, calls follow the shape of the dose curve; as a rule, active = well fitted curve in either direction with a large enough effect (not every such curve was filed as active); inconclusive = small, poorly fitted or top-dose-only effect, or another doubt; inactive = flat fitted curve, though single readings scatter.

Assay [1] deals with Lysosomal acid glucosylceramidase (Homo sapiens) (UniProt P04062). Put plainly: Glucocerebrosidase-p2 (AID 348; in the data active = potency below about 10 µM; also: potency is read from the fitted curve at half-maximal effect). As to conditions: purified GBA, blue fluorogenic substrate, 40 min. A digest of the protocol:
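Normal human glucocerebrosidase (0.2 nM) with blue fluorogenic substrate (80 uM final) in citrate/phosphate pH 5.9 with 10mM sodium taurocholate, 0.01% tween-20; 40 min RT, NaOH/glycine stop; fluorescence Ex 365/Em 440; AC50 from a titration from 0.6 nM upwards.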

The nature of assay [2]: AP1 Signaling Pathway (AID 357).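 Also: ME-180 reporter cells stimulated with EGF at its EC50 level; % is scaled to controls: 0 for no effect and ±100 for the full control effect.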 To be noted: ME-180 AP-1-bla reporter, EGF-induced, beta-lactamase ratio, 5 h; at 7.69 µM (top of the series) unless noted. A digest of the protocol: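 AP-1-bla ME-180 cells, Opti-MEM + 0.5% dialyzed FBS, plated overnight 37 °C. Cpd titration + EC50 EGF, 5 h 37 °C. CCF4 2.5 h RT; ex 405, em 460/530 ratio → %activity, AC50.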
Assay [3] in a line: NFAT Signaling Pathway (AID 444).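 Also: carbachol stimulus at about its EC50 of 1 µM final; % is scaled to controls: 0 for no effect and ±100 for the full control effect.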 As to conditions: Jurkat NFAT-bla M1, carbachol, beta-lactamase ratio, 5 h; at 7.69 µM (top of the series) unless noted. The method, boiled down:
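Read-out: CCF4 FRET ratio (460 nm/530 nm) after 1 h RT dye loading, used for %activity and AC50 from titration series. Cells: Jurkat NFAT-β-lactamase/M1 line, treated with compound plus 1 uM carbachol for 5 h, 37 °C.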

The nature of assay [4]: Stat Signaling Pathway (AID 446).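 Also: ME-180 cervical cancer cells given 40 pM IL-6 alongside compound; SIE-controlled beta-lactamase reporter measured as 460/530 nm FRET emission ratio; % is scaled to controls: 0 for no effect and ±100 for the full control effect.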 To be noted: ME-180 (cervical carcinoma) SIE beta-lactamase reporter, IL-6 stimulated, 5 h; at 7.69 µM (top of the series) unless noted. The method, boiled down: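 FRET read-out (405 nm excitation, 460/530 nm emission) of a beta-lactamase reporter under a STAT-inducible element in ME-180 cervical carcinoma cells. Cells with compound receive 40 pM IL-6 for 5 h. Values are normalised to AC90 stimulation and AC90 JAK-inhibitor controls.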

Assay [5] has as its target Glucocorticoid receptor (Homo sapiens) (UniProt P04150). Put plainly: GR-EFC Redistribution (AID 451; calls by dose curve; also: potency is read from the fitted curve at half-maximal effect). As to conditions: CHO-K1 GR-EFC translocation, beta-gal luminescence, 2 h. A digest of the protocol: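 Translocation of GR-ED fusion to nuclear EA restores b-gal, read by luminescence after 1 h room-temperature detection. Engineered CHO-K1 biosensor cells, 1,000/well, exposed 2 h at 37 C to titrations up to 46 uM final.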

The target in assay [6] is Mitogen-activated protein kinase 10 (Mus musculus) (UniProt Q61831). Nature of the assay: JNK3 AlphaScreen Assay (AID 530).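 Also: kinase came from lysate of stimulated human HepG2 cells; signal reports phosphorylation of biotinylated GST-cJun 1-79 at Ser73 with 10 µM ATP; % is scaled to controls: 0 for no effect and ±100 for the full control effect.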 As to conditions: JNK3 lysate, c-Jun phosphorylation; series mostly up to 57.1 µM. The method, boiled down:
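Kinase buffer: 20 mM Tris-HCl pH 7.6, 10 mM MgCl2, 1 mM DTT, 0.1 mM Na3VO4, 0.01% Tween-20; ATP 10 uM. Substrate biotin-GST-cJun(1-79), enzyme from activated HepG2 lysates. Detection by Ser73 phospho-antibody AlphaScreen.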
For orientation: In Alpha technology, singlet oxygen from a donor bead excites a nearby acceptor bead.

For assay [7], the target named is 3',5'-cyclic-AMP phosphodiesterase 4B (Homo sapiens) (UniProt Q07343). Put plainly: qHTS Assay for Inhibitors of PDE-IV (AID 607; active = well fitted activation curve with a large enough effect in the main read-out, with a control signal flat, not every such curve was filed as active; also: % of control where 0% means no effect). As to conditions: HEK293 ACTOne CNG channel cells, membrane potential fluorescence; series mostly up to 22.9 µM. A digest of the protocol:
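Cell-based read-out of cAMP via a modified cyclic nucleotide-gated channel and membrane potential dye (535/590 nm) in HEK293 cells expressing PDE4 endogenously. Compounds tested up to 22.9 uM final; 100 uM RO 20-1724 reference.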
(Quantitative high-throughput screening tests each substance at several concentrations.)

The nature of assay [8]: qHTS Assay for Lipid Storage Modulators (AID 1519; calls by dose curve). As to conditions: Drosophila S3 cells, BODIPY lipid droplet/cell ratio, laser cytometry, cells loaded with oleic acid; for activity change, negative = inhibition: at 57.5 µM (top of the series). A digest of the protocol:
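Cells seeded at 5,000 per well were treated with compounds over a concentration series and loaded with oleic acid (400 uM, as added). Lipid droplet fluorescence (488 nm excitation, 500-530 nm channel) was read by laser-scanning cytometry and normalized to 20 uM Triacsin C.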

Assay [9] can be described thus: Primary qHTS for small molecule stabilizers of the endoplasmic reticulum resident proteome: Secreted ER Calcium Modulated Protein (SERCaMP) assay (AID 1508630; active = well fitted inhibition curve with a large enough effect; also: % is scaled to controls: 0 for no effect and ±100 for the full control effect). As to conditions: SH-SY5Y GLuc-SERCaMP (Gaussia luciferase released on ER calcium loss) secretion, thapsigargin, luminescence; series mostly up to 38.4 µM. The method, boiled down:
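The SH-SY5Y reporter protocol was run at 3 concentrations up to 38.3 uM (primary) or 11 concentrations (follow-up): 16 h compound, 100 nM thapsigargin for 4 h, then extracellular luciferase luminescence.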

The mark [10] stands for this setting: measured here: cell count channel max response.
Setting [11] is: measured here: lipid channel max response.

3',5'-cyclic-AMP phosphodiesterase 4B (Homo sapiens), sequence (Q07343 whole entry, looked up): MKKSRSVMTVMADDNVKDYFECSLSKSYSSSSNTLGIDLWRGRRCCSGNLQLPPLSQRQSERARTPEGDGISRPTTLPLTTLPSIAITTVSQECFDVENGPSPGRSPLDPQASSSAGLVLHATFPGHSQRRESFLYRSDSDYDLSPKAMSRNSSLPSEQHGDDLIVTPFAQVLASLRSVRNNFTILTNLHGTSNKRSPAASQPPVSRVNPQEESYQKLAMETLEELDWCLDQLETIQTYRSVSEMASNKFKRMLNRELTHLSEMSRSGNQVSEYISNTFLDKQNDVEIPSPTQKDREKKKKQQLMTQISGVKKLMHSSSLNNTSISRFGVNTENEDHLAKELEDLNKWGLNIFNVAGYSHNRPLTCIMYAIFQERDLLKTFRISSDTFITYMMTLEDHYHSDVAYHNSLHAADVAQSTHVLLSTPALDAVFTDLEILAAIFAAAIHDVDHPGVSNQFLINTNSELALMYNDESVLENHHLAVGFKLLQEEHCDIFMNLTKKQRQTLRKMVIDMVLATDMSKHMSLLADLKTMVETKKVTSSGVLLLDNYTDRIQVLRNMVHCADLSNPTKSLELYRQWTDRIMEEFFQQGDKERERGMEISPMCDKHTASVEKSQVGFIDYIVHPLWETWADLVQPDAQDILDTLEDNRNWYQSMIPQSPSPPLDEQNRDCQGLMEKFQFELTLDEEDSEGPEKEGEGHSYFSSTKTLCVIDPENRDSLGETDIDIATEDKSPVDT
Glucocorticoid receptor (Homo sapiens), sequence (P04150 whole entry, looked up, the tested form may be a part): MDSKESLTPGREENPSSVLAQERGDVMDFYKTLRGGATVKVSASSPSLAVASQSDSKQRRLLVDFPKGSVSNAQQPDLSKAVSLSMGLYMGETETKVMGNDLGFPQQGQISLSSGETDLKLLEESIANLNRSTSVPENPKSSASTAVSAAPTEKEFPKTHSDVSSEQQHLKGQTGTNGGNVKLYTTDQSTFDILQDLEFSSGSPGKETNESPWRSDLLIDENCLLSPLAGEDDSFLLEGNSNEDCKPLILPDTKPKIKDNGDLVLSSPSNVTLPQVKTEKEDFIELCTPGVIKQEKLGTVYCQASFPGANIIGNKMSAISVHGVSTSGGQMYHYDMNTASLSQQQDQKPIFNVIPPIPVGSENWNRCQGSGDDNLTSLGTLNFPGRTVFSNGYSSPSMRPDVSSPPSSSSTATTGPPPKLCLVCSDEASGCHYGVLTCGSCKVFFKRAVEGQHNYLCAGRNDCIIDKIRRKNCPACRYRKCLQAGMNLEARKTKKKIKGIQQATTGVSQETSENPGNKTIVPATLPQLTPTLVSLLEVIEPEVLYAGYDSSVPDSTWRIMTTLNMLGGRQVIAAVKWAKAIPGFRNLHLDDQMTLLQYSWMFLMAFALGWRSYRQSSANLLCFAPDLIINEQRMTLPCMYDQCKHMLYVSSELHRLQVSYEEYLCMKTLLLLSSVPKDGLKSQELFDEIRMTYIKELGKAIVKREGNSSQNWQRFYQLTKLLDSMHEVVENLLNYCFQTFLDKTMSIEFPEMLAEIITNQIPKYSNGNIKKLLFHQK
Lysosomal acid glucosylceramidase (Homo sapiens), sequence (P04062 whole entry, looked up): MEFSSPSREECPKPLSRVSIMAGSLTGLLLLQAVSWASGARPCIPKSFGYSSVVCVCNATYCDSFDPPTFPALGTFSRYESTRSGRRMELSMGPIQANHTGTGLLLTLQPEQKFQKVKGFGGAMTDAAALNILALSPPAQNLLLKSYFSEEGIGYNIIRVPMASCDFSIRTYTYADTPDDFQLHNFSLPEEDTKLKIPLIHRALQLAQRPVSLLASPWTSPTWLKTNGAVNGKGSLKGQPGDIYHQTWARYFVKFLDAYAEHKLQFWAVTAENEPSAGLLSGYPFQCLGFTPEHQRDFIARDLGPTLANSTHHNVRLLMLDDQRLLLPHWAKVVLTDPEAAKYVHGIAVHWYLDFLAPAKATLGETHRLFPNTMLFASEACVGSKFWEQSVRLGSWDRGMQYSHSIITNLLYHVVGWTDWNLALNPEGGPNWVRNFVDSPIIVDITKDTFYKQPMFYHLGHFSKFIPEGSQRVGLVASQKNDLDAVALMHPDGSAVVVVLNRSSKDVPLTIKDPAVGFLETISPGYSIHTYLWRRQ

Turning to `CS(=O)(=O)N1CCC2(CC1)CN(C(=O)Nc1cccc(F)c1)C2`, the results for the Potency in assay [1] and in assay [5] were > 11.4 µM (inactive) and > 46 µM (inactive), respectively. Moreover, the activity change, negative = inhibition in [2] is 0.393% (inactive); in assay [3] it was 3.65% (inactive); in [8] it was 5.56% (inactive). Also, the activity, negative = inhibition in [4] is 13.3% (inactive). Besides, the Potency entry in assay [6] and in [7] was “inactive” in each case. Further, the values for the max response in assay [8] (setting [10]) and in assay [8] (setting [11]) were 15.2% and 24.9%, respectively. The outcome in assay [9] was inactive.
In the case of `COc1ccc(NC(=O)N2CC3(CCN(C(=O)c4cc(C(F)(F)F)cc(C(F)(F)F)c4)CC3)C2)cc1`, the values for the Potency in [1] and in [5] were > 11.4 µM (inactive) and > 46 µM (inactive), respectively. Also, the activity change, negative = inhibition in assay [2] is -15.1% (inactive); in [3] it was 16% (inactive); in [8], 2.01% (inactive). The activity, negative = inhibition in assay [4] is -20.2% (inactive). The Potency entry in assay [6] and in assay [7] was “inactive” in each case. In addition, the max response in assay [8] (setting [10]) turned out to be 12.2%; in assay [8] (setting [11]), 18.4%. In assay [9], the result was inactive.
Take `O=C(Nc1cccc(F)c1)N1CC2(CCN(C(=O)c3cccc(F)c3)CC2)C1`: the Potency in assay [1] is > 11.4 µM (inactive); in assay [5] it was > 46 µM (inactive). Further, the activity change, negative = inhibition in assay [2] was -21.6% (inactive); in assay [3], 22.7% (inactive); in [8], 1.48% (inactive). Also, in assay [4], the activity, negative = inhibition was -4.12% (inactive). Moreover, the Potency result in assay [6] and in [7] was “inactive” each time. Besides, the max response in assay [8] (setting [10]) is 1.76%; in assay [8] (setting [11]), 6.4%. Also, the result in [9] was inactive.
For `O=S(=O)(c1ccccc1)N1CCC[C@@]2(CCN(c3ncccn3)C2)C1`, the figures for the Potency in [1] and in [5] were > 11.4 µM (inactive) and > 46 µM (inactive), respectively. In addition, the activity change, negative = inhibition in [2] was -0.184% (inactive); in assay [3], 27.1% (inactive); in assay [8], 4.79% (inactive). In addition, the activity, negative = inhibition in assay [4] is -4.75% (inactive). The Potency result in assay [6] and in assay [7] was “inactive” each time. The max response was 6.87% in assay [8] (setting [10]) and 13% in assay [8] (setting [11]). For the same molecule, the result in assay [9] was inactive.
Regarding `O=C(Nc1cccc(F)c1)N1CC2(CCN(C(=O)c3ccco3)CC2)C1`, the Potency is > 11.4 µM (inactive) in assay [1] and > 46 µM (inactive) in assay [5]. The activity change, negative = inhibition in assay [2] is -3.07% (inactive); in assay [3] it was 4.39% (inactive); in assay [8] it was 5.94% (inactive). Also, in assay [4], the activity, negative = inhibition is 1.12% (inactive). For the same molecule, the Potency entry in [6] and in assay [7] was “inactive” in each case. The figures for the max response in assay [8] (setting [10]) and in assay [8] (setting [11]) were 1.85% and 13.6%, respectively. Moreover, the outcome in assay [9] was inactive.
As for `COC(=O)N1CCC[C@@]2(CCN(C(=O)NC(C)C)C2)C1`, the Potency in assay [1] is > 11.4 µM (inactive); in assay [5], > 46 µM (inactive). Also, the activity change, negative = inhibition is -4.17% (inactive) in [2], -22.1% (inactive) in assay [3] and 2.29% (inactive) in [8]. Further, in assay [4], the activity, negative = inhibition is 8.06% (inactive). Further, the Potency result in [6] and in assay [7] was “inactive” in each case. Moreover, the max response was -6.98% in assay [8] (setting [10]) and -3.79% in assay [8] (setting [11]). The result in [9] was inactive.
For `O=C(c1ccncc1)N1CCC2(CCCN(c3ccccc3)C2)CC1`, the Potency in assay [1] was > 11.4 µM (inactive); in assay [5], > 46 µM (inactive). The values for the activity change, negative = inhibition in assay [2], in assay [3] and in assay [8] were -3.67% (inactive), 3.61% (inactive) and 6.76% (inactive), respectively. Also, in [4], the activity, negative = inhibition was -3.54% (inactive). Moreover, the Potency entry in assay [6] and in assay [7] was “inactive” each time. The max response in assay [8] (setting [10]) amounted to 7.52%; in assay [8] (setting [11]), 17.5%. Besides, the outcome in [9] was inactive.
For `O=C(c1cccc(F)c1)N1CCC[C@@]2(CCN(c3ncccn3)C2)C1`, the Potency was > 11.4 µM (inactive) in assay [1] and > 46 µM (inactive) in [5]. The activity change, negative = inhibition is -17.6% (inactive) in [2], 10.1% (inactive) in assay [3] and 3.33% (inactive) in assay [8]. For the same molecule, in assay [4], the activity, negative = inhibition is 1.15% (inactive). The Potency entry in assay [6] and in assay [7] was “inactive” each time. The max response in assay [8] (setting [10]) is 7.74%; in assay [8] (setting [11]), 15.7%. Also, in assay [9], the result was inactive.

These data come from PubChem BioAssay (NCATS).
